In the library only some 11% were active in any assay of this set; here they are far more common.
FLuc inh – Firefly luciferase inhibition profiling of diverse chemical library using quantitative high-throughput screening | purified P. pyralis luciferase, luminescence, biochemical | Potency, µM (top dose mostly 115 µM), actives largely listed as inhibitors | actives 2.5% (n = 76,000) | AID 1347043, 2019; note: nearly all actives have a fitted effect of over 65% in size
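FLuc 10nM, D-luciferin 10uM, ATP 10uM, Mg acetate 10mM, Tris acetate pH 7.5, Tween/BSA; cpd qHTS; enzyme added last; CCD luminescence.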
hNpr1 antagonist – Natriuretic polypeptide receptor (hNpr1) antagonism - Primary qHTS. Atrial natriuretic peptide receptor 1 (Homo sapiens), P16066. HEK293 hNpr1 GloSensor cGMP, ANP-stimulated luminescence. Potency, µM (titrated, usually from 46.3 µM), actives largely listed as inhibitors. actives 1.6% (n = 76,000); calls by dose curve; note: nearly all actives have a fitted effect of over 60% in size
Target sequence (P16066 whole entry, looked up): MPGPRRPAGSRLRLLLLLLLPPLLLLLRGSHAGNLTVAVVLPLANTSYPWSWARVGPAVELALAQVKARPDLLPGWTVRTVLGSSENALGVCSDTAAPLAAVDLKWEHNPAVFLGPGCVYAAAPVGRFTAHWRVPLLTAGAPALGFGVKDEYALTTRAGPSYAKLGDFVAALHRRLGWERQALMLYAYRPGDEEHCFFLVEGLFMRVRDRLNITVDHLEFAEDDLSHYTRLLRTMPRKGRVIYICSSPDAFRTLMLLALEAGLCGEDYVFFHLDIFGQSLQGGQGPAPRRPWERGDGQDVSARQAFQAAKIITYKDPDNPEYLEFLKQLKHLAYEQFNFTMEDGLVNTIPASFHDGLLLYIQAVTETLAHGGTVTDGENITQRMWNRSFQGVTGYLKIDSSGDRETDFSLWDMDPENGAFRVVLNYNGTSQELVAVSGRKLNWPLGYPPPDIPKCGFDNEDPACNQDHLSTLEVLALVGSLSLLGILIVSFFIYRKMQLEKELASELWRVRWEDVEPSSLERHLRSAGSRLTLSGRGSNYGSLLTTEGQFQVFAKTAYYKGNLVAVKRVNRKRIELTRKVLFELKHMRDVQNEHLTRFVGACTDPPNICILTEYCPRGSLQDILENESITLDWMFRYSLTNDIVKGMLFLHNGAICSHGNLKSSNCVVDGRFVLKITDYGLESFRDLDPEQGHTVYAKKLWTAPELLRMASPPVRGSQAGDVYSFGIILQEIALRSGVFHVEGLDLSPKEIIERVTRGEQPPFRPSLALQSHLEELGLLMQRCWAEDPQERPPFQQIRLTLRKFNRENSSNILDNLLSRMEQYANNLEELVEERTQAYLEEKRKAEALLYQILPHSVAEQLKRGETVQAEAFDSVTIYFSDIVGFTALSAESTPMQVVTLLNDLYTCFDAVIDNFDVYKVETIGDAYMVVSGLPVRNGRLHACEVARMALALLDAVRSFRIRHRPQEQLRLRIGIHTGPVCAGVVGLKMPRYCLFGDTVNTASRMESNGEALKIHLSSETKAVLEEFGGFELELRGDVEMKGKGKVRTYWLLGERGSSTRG
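HEK293 cells stably expressing human Npr1 and cGMP GloSensor pGS-40F, loaded 2 h with 2% GloSensor reagent, given compound 30 min at room temperature. Luminescence read before and 20 min after 0.1 nM hNppA.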
HEK293 tox – Cytotoxic Profiling in HEK 293 Cell Line of Diverse Libraries Using Quantitative High-Throughput Screening | HEK 293 viability, ATP luminescence (CellTiter-Glo), 48-72 h | Potency, µM (titrated, usually from 115 µM), most hits filed as inhibitors | actives 6.6% (n = 94,000); note: nearly all actives have a fitted effect of over 60% in size
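Luminescence from cellular ATP, measured with CellTiter-Glo, indicates HEK 293 viability. Cells plated at 250 cells/well are treated with compound for 48 or 72 hr at 37 degree Celsius before reagent addition.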
NIH3T3 tox – Cytotoxic Profiling in NIH 3T3 Cell Line of Diverse Libraries Using Quantitative High-Throughput Screening; NIH 3T3 viability, CellTiter-Glo ATP luminescence, 48-72 h; Potency, µM (highest dose often 96.7 µM), usual class: inhibitors; actives 4.3% (n = 94,000); note: nearly all actives have a fitted effect of over 55% in size
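Cytotoxicity was measured by CellTiter-Glo ATP luminescence after 48 or 72 h compound exposure at 37 °C. Mouse NIH 3T3 fibroblasts were seeded at 400 cells/well and dosed by 23 nL pin transfer.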
NPR1 antag cnf – Natriuretic polypeptide receptor (hNpr1) antagonism - Confirmation; actives 76% (n = 1,400); Potency, µM (doses to about 57.6 µM), usual class: inhibitors; shares compounds with hNpr1 antagonist; AID 1347044, 2019; HEK293 hNpr1 cGMP GloSensor luminescence, ANP-stimulated; calls by dose curve; note: nearly all actives have a fitted effect of over 70% in size
Npr2 selectivity – Natriuretic polypeptide receptor (hNpr2) antagonism - Subtype selectivity assay; HEK293 hNpr2 GloSensor cGMP luminescence, CNP-stimulated; Potency, µM (titrated, usually from 57.6 µM), hits mostly inhibitors; shares compounds with hNpr1 antagonist; actives 67% (n = 1,400); calls by dose curve; note: nearly all actives have a fitted effect of over 70% in size
FLuc inh counter – Natriuretic polypeptide receptor (hNpr1) antagonism - Confirmation firefly luciferase (FLuc) inhibition counterscreen; shares compounds with hNpr1 antagonist; purified FLuc enzyme, luminescence, Km substrate; Potency, µM (series often up to 57.6 µM), hits mostly inhibitors; actives 0.7% (n = 1,400); AID 1347047, 2019
GloSensor ctrl – Natriuretic polypeptide receptor (hNpr1) antagonism - Counterscreen GloSensor control cell line. shares compounds with hNpr1 antagonist. HEK293 GloSensor cGMP, SNP-stimulated, luminescence. Potency, µM (doses to about 57.6 µM), most hits filed as inhibitors. actives 69% (n = 1,400). AID 1347051, 2019; calls by dose curve; note: nearly all actives have a fitted effect of over 70% in size
Large screens that a line does not name were inactive (follow-up assays come after a bar, where shown). Unless noted, calls come from the whole dose curve; as a rule, active = well fitted curve in the direction sought with a large enough effect; inconclusive = small, poorly fitted or top-dose-only effect, or another doubt; inactive = no such curve, though single readings can be large; an effect the other way counts as inactive or inconclusive.

CC(=O)NC1(C)CN(Cc2ccc(-c3cccc(F)c3)nc2)C1	FLuc inh inconclusive, HEK293 tox inconclusive
Cc1nn(-c2ccccc2)c2c1C(C(C)C)N(C1CN(C(=O)Cc3ccccn3)C1)C2=O (stereo not given)	HEK293 tox inconclusive (no result: FLuc inh, hNpr1 antagonist)
CN(Cc1cccnc1)Cc1nc(C2(O)CCN(Cc3ccc(C(F)(F)F)cc3)CC2)cs1	hNpr1 antagonist 1µM | NPR1 antag cnf 0.86µM | Npr2 selectivity 1.7µM | FLuc inh counter inactive | GloSensor ctrl 0.86µM
CCN1C(=O)COC[C@@H]1[C@H](O)c1ccc(NC(=O)c2ccc3c(c2)OCO3)cc1	FLuc inh inconclusive
O=C(NC1CCN(CCn2nc3n(c2=O)CCCC3)C1)c1ccccc1F (stereo not given)	none (no result: FLuc inh, hNpr1 antagonist)
O=[S+]([O-])(NCC1CN(Cc2cccc(Cl)c2)CC12CN(c1ccccc1)C2)c1ccccc1 (stereo not given)	HEK293 tox inconclusive, NIH3T3 tox inconclusive
O=C(c1cc(F)ccc1Cl)N1CCC(Cc2nc(-c3ccc(F)cc3)no2)CC1	hNpr1 antagonist 7.1µM, HEK293 tox inconclusive, NIH3T3 tox inconclusive | NPR1 antag cnf 9.7µM | Npr2 selectivity 11µM | FLuc inh counter inactive | GloSensor ctrl 8.6µM
COc1cccc(-c2cc(C(=O)NCCNc3nc(C)cc(=O)[nH]3)[nH]n2)c1	FLuc inh inconclusive
COc1nccc(N2CCC(CC(=O)N3CCCN(c4ncccn4)CC3)CC2)n1	hNpr1 antagonist 22.4µM, HEK293 tox inconclusive | NPR1 antag cnf 24.3µM | Npr2 selectivity inconclusive | FLuc inh counter inactive | GloSensor ctrl inconclusive
Cc1ccc(C(=O)N[C@H]2C[C@@H](c3nc(-c4ccc(C)cc4)no3)N(C)C2)cc1	none
O=C(c1csc(N2CCN(c3ccccc3)CC2)n1)N1CCCCCC1	hNpr1 antagonist 10µM, HEK293 tox inconclusive, NIH3T3 tox inconclusive | NPR1 antag cnf 22µM | Npr2 selectivity 22µM | FLuc inh counter inactive | GloSensor ctrl 19µM
O=C(c1ccccc1Cl)N1CCCC(C(=O)N2CCC(N3Cc4cccn4C3=O)CC2)C1 (stereo not given)	none (no result: FLuc inh, hNpr1 antagonist)
CC(C)c1noc(-c2cccn3c(CNC(=O)c4cccc(F)c4)nnc23)n1	none
CC1=NS(=O)(=O)N(C)C=C1C(=O)OCc1nc(-c2ccccc2)oc1C	hNpr1 antagonist 10µM, HEK293 tox inconclusive, NIH3T3 tox inconclusive | NPR1 antag cnf 12µM | Npr2 selectivity 14µM | FLuc inh counter inactive | GloSensor ctrl 11µM
CCOC(=O)C1=C(C)N=C2SC=C(CC(=O)Nc3cccc(OC)c3)N2C1c1cccc(OC)c1 (stereo not given)	HEK293 tox inconclusive, NIH3T3 tox inconclusive
CCn1nc(C)c(CNC(=O)c2cc(COc3ccc4ncccc4c3)on2)c1C	hNpr1 antagonist 10µM, HEK293 tox inconclusive, NIH3T3 tox inconclusive | NPR1 antag cnf 22µM | Npr2 selectivity 19µM | FLuc inh counter inactive | GloSensor ctrl 17µM
Cc1ccc(NC(=O)CCC2CCN(S(=O)(=O)c3ccccc3C)CC2)cc1F	hNpr1 antagonist inconclusive, NIH3T3 tox inconclusive | NPR1 antag cnf inconclusive | Npr2 selectivity inconclusive | FLuc inh counter inactive | GloSensor ctrl inconclusive
COc1ccccc1N1CCN(C(=O)[C@@H]2Cc3c[nH]c4cccc(c34)[C@H](CC(C)C)N2)CC1	HEK293 tox inconclusive, NIH3T3 tox inconclusive
O=C(c1csc(N2CCN(c3ccccc3)CC2)n1)N1CCN(c2ccccn2)CC1	hNpr1 antagonist 13µM | NPR1 antag cnf 27µM | Npr2 selectivity 24µM | FLuc inh counter inactive | GloSensor ctrl 24µM
CC(C)n1cnnc1CC1CCCN(S(=O)(=O)c2ccccc2)C1 (stereo not given)	none (no result: FLuc inh, hNpr1 antagonist)
Cc1cc(OCCN2CCOCC2)c(C)c2c1CC[C@@H]([C@H](C)C(=O)N1CCCCC1)C2	hNpr1 antagonist 18µM, HEK293 tox 20µM, NIH3T3 tox inconclusive | NPR1 antag cnf 40µM | Npr2 selectivity 35µM | FLuc inh counter inactive | GloSensor ctrl inconclusive
Cc1ccc(C(=O)NC2CCN(c3cnn(CC4CC4)c(=O)c3)CC2)cc1C	none
COc1ccc([S+](=O)([O-])c2nnn3c2nc(N2CCC(F)CC2)c2ccccc23)cc1	none (no result: FLuc inh, hNpr1 antagonist)
Cc1nc(C)c(CC(=O)N2CCCC(C)(Cc3ccc4c(c3)OCO4)C2)s1 (stereo not given)	hNpr1 antagonist 14µM, HEK293 tox 28µM | NPR1 antag cnf 19µM | Npr2 selectivity 22µM | FLuc inh counter inactive | GloSensor ctrl 17µM
O=S(=O)(CCNc1cc(C2CC(O)C2)ncn1)c1ccc(F)cc1 (stereo not given)	none
COc1ccc(Cn2cc(-c3ccc(F)c(C(N)=O)c3)cn2)cc1	HEK293 tox inconclusive, NIH3T3 tox inconclusive
O=C(C1CCCC1)N1CCCC(C(=O)N2CCCC2c2nc3ccncc3[nH]2)C1 (stereo not given)	none (no result: FLuc inh, hNpr1 antagonist)
CCOCCNC(=O)CNC(=O)c1cccc(-c2ccsc2)c1	none (no result: FLuc inh, hNpr1 antagonist)
COc1ccc(C(=O)N2CCC3(CC2)CC(CN2CCOCC2)N(C)C3)c(OC)n1 (stereo not given)	none (no result: FLuc inh, hNpr1 antagonist)
CC(C)(Oc1nn(Cc2cccc(Cl)c2)c2ccccc12)C(=O)N1CCN(CCO)CC1	hNpr1 antagonist inconclusive, HEK293 tox inconclusive, NIH3T3 tox inconclusive | NPR1 antag cnf inconclusive | Npr2 selectivity inconclusive | FLuc inh counter inactive | GloSensor ctrl inactive
O=C(CC1CCCCC1)N1CCC(n2cc(-c3nc(-c4ccccc4)no3)nn2)CC1	hNpr1 antagonist 11µM, HEK293 tox 28µM, NIH3T3 tox inconclusive | NPR1 antag cnf 24µM | Npr2 selectivity 22µM | FLuc inh counter inactive | GloSensor ctrl 22µM
O=C(NCCc1ccc(Cl)cc1)c1cn2cc(-c3ccccc3)sc2n1	none (no result: FLuc inh, hNpr1 antagonist)

Screens from PubChem.
